Measurements: PubChem BioAssay
Several values for one entry are separate records, joined by “and”; a condition that tells them apart may be missing. Equal values may be shown once. Activity calls are given as the source filed them.

Key:
[1] = anti-His antibody binders, primary screen, artefact control for SMM control protein annotation, biochemical, small-molecule microarray, 635 nm fluorescence (AID 1128); settings: anti-His Alexa647 antibody binding, higher = more signal;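 also: score merges feature fluorescence with signal-to-noise for each printed compound spot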
[2] = test system: Human papillomavirus type 1a E7 protein (residues 1-88); experiment: HPV1a E7 small-molecule binders, primary screen, biochemical, small-molecule microarray, residues 1-88, 635 nm (AID 1129); settings: small-molecule microarray binding, fluorescence 635 nm; higher = more signal
[3] = target: Focal adhesion kinase 1 (Homo sapiens) (UniProt Q05397); experiment: small-molecule microarray binders of FAK, primary screen, biochemical, 635/667 nm fluorescence, BSA, DTT (AID 1130); settings: PTK2 binding, 635 nm fluorescence, higher = more signal;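 also: composite of spot emission at 667 nm and signal to noise over triplicate slides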
Sequence of Focal adhesion kinase 1 (Homo sapiens) (Q05397 whole entry, looked up): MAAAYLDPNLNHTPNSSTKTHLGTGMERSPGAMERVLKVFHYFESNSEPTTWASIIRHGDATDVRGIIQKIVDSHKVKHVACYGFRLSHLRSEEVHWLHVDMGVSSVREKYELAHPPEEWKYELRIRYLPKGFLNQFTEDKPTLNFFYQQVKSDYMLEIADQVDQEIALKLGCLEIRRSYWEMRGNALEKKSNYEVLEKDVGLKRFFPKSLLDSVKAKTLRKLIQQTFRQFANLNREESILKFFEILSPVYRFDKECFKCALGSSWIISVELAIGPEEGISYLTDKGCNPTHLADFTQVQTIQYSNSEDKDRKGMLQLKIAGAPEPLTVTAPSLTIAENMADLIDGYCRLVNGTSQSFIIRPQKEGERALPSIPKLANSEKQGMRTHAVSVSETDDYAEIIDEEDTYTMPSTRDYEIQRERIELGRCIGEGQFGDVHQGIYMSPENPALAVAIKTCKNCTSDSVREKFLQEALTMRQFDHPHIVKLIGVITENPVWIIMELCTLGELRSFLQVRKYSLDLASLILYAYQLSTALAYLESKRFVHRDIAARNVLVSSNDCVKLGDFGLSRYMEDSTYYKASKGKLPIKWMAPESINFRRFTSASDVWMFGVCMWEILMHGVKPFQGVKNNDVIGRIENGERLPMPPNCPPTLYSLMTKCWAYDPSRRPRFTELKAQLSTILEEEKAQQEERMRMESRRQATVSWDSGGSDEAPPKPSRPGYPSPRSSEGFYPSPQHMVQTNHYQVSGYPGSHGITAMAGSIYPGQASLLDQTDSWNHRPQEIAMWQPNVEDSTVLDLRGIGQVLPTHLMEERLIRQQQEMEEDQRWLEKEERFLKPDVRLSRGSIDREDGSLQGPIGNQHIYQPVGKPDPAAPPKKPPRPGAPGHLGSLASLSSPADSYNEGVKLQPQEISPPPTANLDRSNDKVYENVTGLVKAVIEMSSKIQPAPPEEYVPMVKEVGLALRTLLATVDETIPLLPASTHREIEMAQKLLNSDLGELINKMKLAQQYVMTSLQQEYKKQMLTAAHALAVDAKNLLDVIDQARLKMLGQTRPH

[4] = test system: Fibrinogen (Alexa647-labelled); experiment: fibrinogen binders on compound microarrays, profiling panel, artefact control for SMM control-protein annotation, biochemical, small-molecule microarray, 635/667 nm fluorescence (AID 1131); settings: fibrinogen-A647 binding fluorescence, higher = more signal;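 also: z-score merges 667 nm fluorescence with per-spot signal-to-noise over triplicate slides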
[5] = target: Follistatin (Homo sapiens) (UniProt P19883); experiment: follistatin binders on small-molecule microarrays, primary screen, biochemical, small-molecule microarray, 635/667 nm fluorescence (AID 1132); settings: FST binding, 635 nm fluorescence, higher = more signal
Sequence of Follistatin (Homo sapiens) (P19883 whole entry, looked up): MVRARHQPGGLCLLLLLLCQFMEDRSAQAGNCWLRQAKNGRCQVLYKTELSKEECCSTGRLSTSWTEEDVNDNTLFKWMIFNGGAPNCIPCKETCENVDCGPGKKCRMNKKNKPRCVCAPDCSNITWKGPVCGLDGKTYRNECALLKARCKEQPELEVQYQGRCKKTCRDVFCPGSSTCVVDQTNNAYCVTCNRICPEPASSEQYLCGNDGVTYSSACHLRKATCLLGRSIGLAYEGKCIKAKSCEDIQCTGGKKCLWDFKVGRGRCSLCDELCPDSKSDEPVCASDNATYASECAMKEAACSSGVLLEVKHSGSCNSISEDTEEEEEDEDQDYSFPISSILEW

[6] = target: Fibroblast growth factor 2 (Homo sapiens) (UniProt P09038); experiment: FGF2 binders on small-molecule microarrays, primary screen, biochemical, small-molecule microarray, 635/667 nm fluorescence (AID 1133); settings: small-molecule microarray binding, FGF2, fluorescence 635/667; higher = more signal
Sequence of Fibroblast growth factor 2 (Homo sapiens) (P09038 whole entry, looked up): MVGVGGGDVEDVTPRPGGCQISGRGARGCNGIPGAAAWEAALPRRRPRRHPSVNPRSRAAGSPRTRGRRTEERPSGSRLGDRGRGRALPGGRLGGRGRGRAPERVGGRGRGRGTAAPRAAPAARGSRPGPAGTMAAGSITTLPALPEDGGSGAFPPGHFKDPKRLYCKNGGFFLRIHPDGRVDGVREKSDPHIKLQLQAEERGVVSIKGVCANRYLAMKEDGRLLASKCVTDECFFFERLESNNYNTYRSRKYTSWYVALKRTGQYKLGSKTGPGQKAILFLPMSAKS

[7] = mitochondrial membrane potential change in A549 cells, profiling panel, cell-based, JC-1 fluorescence, basal, 24 h, 100 nL (AID 1138); settings: higher = more signal;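 also: A549 lung adenocarcinoma cells under basal conditions with no added stimulus; test concentration not given here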
Lefty1 = Lefty1 binders on small-molecule microarrays, primary screen, biochemical, small-molecule microarray, 635/667 nm fluorescence (AID 1139); settings: small-molecule microarray binding, fluorescence 635/667; higher = more signal
[8] = test system: wheat germ agglutinin (Triticum aestivum), Alexa647-labelled; experiment: wheat germ agglutinin binders on compound microarrays, profiling panel, artefact control for SMM control-protein annotation, biochemical, small-molecule microarray, 635/667 nm fluorescence (AID 1140); settings: WGA-A647 binding, 635 nm fluorescence, higher = more signal;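 also: score merges 667 nm feature emission with signal to noise over triplicate slides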
[9] = target: Luciferin 4-monooxygenase (Photinus pyralis) (UniProt P08659); experiment: firefly luciferase enzyme inhibitors, primary screen, biochemical, luminescence, purified enzyme, 2006 set (AID 1141); settings: SteadyGlo luminescence, 30 min, higher = more signal, called active from +8 up or from −8 down;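 also: cell-free assay with purified firefly luciferase at 100 ng per well in PBS; test concentration not given here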
Sequence of Luciferin 4-monooxygenase (Photinus pyralis) (P08659 whole entry, looked up): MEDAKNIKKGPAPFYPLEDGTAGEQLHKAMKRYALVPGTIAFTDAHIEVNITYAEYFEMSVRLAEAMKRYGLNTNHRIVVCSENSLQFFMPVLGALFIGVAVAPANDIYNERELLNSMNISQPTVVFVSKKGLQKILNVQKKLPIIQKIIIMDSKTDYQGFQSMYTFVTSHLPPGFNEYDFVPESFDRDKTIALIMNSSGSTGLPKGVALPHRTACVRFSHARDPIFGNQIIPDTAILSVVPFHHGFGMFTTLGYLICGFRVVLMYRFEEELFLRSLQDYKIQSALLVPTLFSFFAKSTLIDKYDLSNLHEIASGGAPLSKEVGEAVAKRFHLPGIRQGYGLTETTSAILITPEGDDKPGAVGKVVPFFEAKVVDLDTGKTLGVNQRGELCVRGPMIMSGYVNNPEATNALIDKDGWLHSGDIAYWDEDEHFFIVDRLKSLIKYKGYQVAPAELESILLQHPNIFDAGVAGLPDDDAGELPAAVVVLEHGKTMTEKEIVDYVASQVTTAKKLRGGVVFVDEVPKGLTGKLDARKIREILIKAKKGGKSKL

Row | SMILES | composite z-score [1] | composite z-score [2] | composite z-score [3] | composite z-score [4] | composite z-score [5] | composite z-score [6] | z-score [7] | composite z-score (Lefty1) | composite z-score [8] | z-score [9]
1 | C=CCN(C(=O)C(c1cccs1)N(C(=O)/C=C\C(=O)O)C(C)(C)CO)C(C)(C)C (stereo not given) | -0.119 and 1.08 | 0.0785 and -0.562 | -0.033 and 0.193 | -0.654 and 0.99 | -0.493 and -1.32 | -0.454 and -0.588 | 1.12 and 0.815 | -1.35 and -1.25 | -0.452 and -0.231 | -1.45 (inactive) and -0.975 (inactive)
2 | COC(=O)C1=C(C)N(Cc2ccccc2)C2=C3C(=O)CCC[C@@H]3[C@@](O)(C(=O)OC)C(=O)N2[C@@H]1c1ccccc1 | 0.043 and -0.496 | 0.501 and 0.0093 | -0.12 and 0.177 | 0.335 and -1.14 | 0.584 and 0.158 | 0.997 and 0.581 | 1.22 and 0.728 | 0.573 and 0.217 | 0.121 and -1.1 | -1.29 (inactive) and -1.47 (inactive)
3 | C=CCN(CCCC)C(=O)C1N(CCCCCCO)C(=O)C2C(C(=O)O)C3C=CC21O3 (stereo not given) | -1.27 and 0.826 | -0.618 and -0.472 | -0.725 and -0.445 | -0.574 and -1.65 | -1.74 and -2.89 | -1.97 and -2.02 | -0.242 and 0.214 | -2.3 and -2.2 | 0.483 and -1.28 | 0.314 (inactive) and 0.488 (inactive)
4 | O=C(NN=C1C[C@@H](O)[C@@H](O)[C@@H]2[C@@H]3C(=O)N(Cc4ccc5c(c4)OCO5)C(=O)[C@@H]3CC[C@H]12)OCc1ccccc1 | -0.668 | -0.429 | -0.0697 | -0.507 | -1.07 | -0.274 | -0.174 | -0.418 | -0.754 | 0.0421 (inactive)
5 | CC(C)CON=C1C[C@@H](O)[C@@H](O)[C@@H]2[C@@H]3C(=O)N(c4cccc(Oc5ccccc5)c4)C(=O)[C@@H]3CC[C@H]12 | 0.348 | 0.347 | -0.195 | 0.202 | 0.39 | 0.397 | 0.0506 | 0.349 | 0.196 | 0.527 (inactive)
6 | CCN1C(=O)[C@H]2[C@H]3[C@H](O)[C@H](O)CC(=NOC[C@@H](O)COCc4ccco4)[C@@H]3CC[C@H]2C1=O | -0.48 and 2.77 | -1.11 and -1.61 | -0.406 and -0.591 | -0.852 and -0.943 | 1.34 and -0.205 | 1.66 and -0.129 | -0.254 and -1.57 | 1.44 and 0.31 | -0.559 and -0.746 | -0.0037 (inactive) and 0.33 (inactive)
7 | C=CCN(Cc1ccccc1)C(=O)C1N(c2ccc(CCO)cc2)C(=O)C2C(C(=O)O)C3C=CC21O3 (stereo not given) | -1.33 and -0.796 | -1.49 and -1.7 | 0.0389 and -0.704 | -0.944 and -1.58 | -2 and -2.08 | -2.32 and -2.92 | -0.571 and -0.775 | -2.53 and -1.55 | -0.0866 and 1.16 | -0.927 (inactive) and -0.283 (inactive)
8 | C[N+](C)(C)CCCCCCNC(=O)[C@@H]1C[C@@H]2C(=O)N[C@@H](CCCC[N+](C)(C)C)C(=O)N2[C@@H]1c1ccc(O)cc1 | 0.582 and 1.21 | -0.694 and 0.212 | -0.169 and -0.133 | -1.44 and -0.95 | 1.39 and 1.34 | 1.47 and 1.44 | -0.0687 and -0.662 | 0.914 and 1.04 | -0.187 and -0.088 | 0.547 (inactive) and 0.58 (inactive)
9 | C=CC[C@@H](O)c1ccc(O)c2ccccc12 | 1.02 and 1.68 | 0.647 and 1.11 | -0.618 and 0.11 | 0.353 and 0.0525 | 1.38 and 1.39 | 1.48 and 1.7 | 0.388 and -0.59 | 1.4 and 1.06 | 0.175 and 0.379 | -2.65 (inactive) and -2.18 (inactive)
10 | COC(=O)C1=C(C)N(Cc2ccccc2)C2=C(C(C)=O)C[C@@](O)(C(=O)OC)C(=O)N2[C@@H]1c1ccccc1 | 1.23 and -0.0396 | 0.5 and 0.2 | 0.271 and -0.209 | -0.378 and 1.02 | 0.247 and 0.12 | 1.55 and 0.0618 | 1.18 and 1.72 | 1.18 and 0.158 | -0.48 and 0.228 | -0.458 (inactive) and -1.7 (inactive)
11 | CCOC(=O)NN=C1C[C@@H](O)[C@@H](O)[C@@H]2[C@@H]3C(=O)N(Cc4ccc5c(c4)OCO5)C(=O)[C@@H]3CC[C@@H]12 | 0.0648 | 0.449 | -0.0156 | 0.669 | 0.0164 | 0.197 | 1.06 | 0.225 | 0.626 | 0.556 (inactive)
12 | C=CCN(C(=O)C(c1cccs1)N(CCOCCO)C(=O)/C=C\C(=O)O)C(C)(C)C (stereo not given) | -1.68 and -1.56 | -1.4 and -0.488 | -1.37 and -0.35 | -0.7 and -1.15 | -2.15 and -0.795 | -1.7 and -1.19 | 1.01 and 1.41 | -1.66 and -1.83 | -1.04 and -0.022 | -1.5 (inactive) and -1.32 (inactive)
13 | C=CCN(C(=O)C1N(C(C)(C)CO)C(=O)C2C(C(=O)O)C3C=CC21O3)c1ccc(OC)cc1 (stereo not given) | -2.21 and -2.2 | -1.08 and -1.45 | -0.488 and -0.747 | -1.1 and -1.88 | -2.74 and -3.18 | -2.91 and -2.56 | 0.869 and 0.79 | -2.07 and -3.54 | -1.08 and -2.01 | -2.06 (inactive) and -1.09 (inactive)
14 | C[N+](C)(C)CCCCNC(=O)[C@@H]1C[C@@H]2C(=O)N[C@@H](CCCC[N+](C)(C)C)C(=O)N2[C@@H]1c1cccc(OCCO)c1 | 2.73 and 2.55 | 0.905 and -0.426 | -0.791 and -0.306 | -0.355 and 0.553 | 1.54 and 1.48 | 1.94 and 1.9 | 0.725 and 1.07 | 1.73 and 1.55 | 0.284 and 0.68 | -1.56 (inactive) and -1.48 (inactive)
15 | CC(C)C(=O)N[C@@H]1CCCN1C(=O)C=Cc1ccccc1 | 0.108 | 0.746 | 0.746 | 0.494 | 0.541 | 0.565 | 1.81 | 0.813 | -0.0087 | -0.489 (inactive)
